Assay results taken from the supplement of paper PMC7411054.
Structures can show the parent of a compound that is named as a salt.

Columns and labels:
Test in all cases: phenotypically active (imaging signature differs from DMSO and reproducible) at any of 0.3-9 uM (binary (1 = active, 0 = inactive)); higher = active
Conditions in all cases: treatment time: 24 h
A549-ACTB-RAB5A = tested on: A549-ACTB-RAB5A
How it was run: (§1)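 After 24 h at 0.3, 1, 3 or 9 µM, with four wells per treatment, fifteen gene-edited A549, HepG2 and WPMY1 reporter lines carrying BFP, GFP and RFP/FusionRed were imaged live. Each well's live-cell features were expressed relative to solvent control wells. Deviation required ≥3 of 4 wells past the 95th percentile of control Euclidean distances, and reproducibility a median replicate Pearson correlation over the 95th percentile of non-replicates. Phenotypic activity rested on both.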

A549-CANX-COX4 = tested on: A549-CANX-COX4
How it was run: as §1

A549-GM130-SQSTM1 = tested on: A549-GM130-SQSTM1
How it was run: as §1

A549-TP53BP1-CLTA = tested on: A549-TP53BP1-CLTA
How it was run: as §1

A549-TUBA1B-RELA = tested on: A549-TUBA1B-RELA
How it was run: as §1

HepG2-ACTB-RAB5A = tested on: HepG2-ACTB-RAB5A
How it was run: as §1

HepG2-CANX-COX4 = tested on: HepG2-CANX-COX4
How it was run: as §1

HepG2-GM130-SQSTM1 = tested on: HepG2-GM130-SQSTM1
How it was run: as §1

HepG2-TP53BP1-CLTA = tested on: HepG2-TP53BP1-CLTA
How it was run: as §1

HepG2-TUBA1B-RELA = tested on: HepG2-TUBA1B-RELA
How it was run: as §1

WPMY1-ACTB-RAB5A = tested on: WPMY1-ACTB-RAB5A
How it was run: as §1

WPMY1-CANX-COX4 = tested on: WPMY1-CANX-COX4
How it was run: as §1

WPMY1-GM130-SQSTM1 = tested on: WPMY1-GM130-SQSTM1
How it was run: as §1

WPMY1-TP53BP1-CLTA = tested on: WPMY1-TP53BP1-CLTA
How it was run: as §1

WPMY1-TUBA1B-RELA = tested on: WPMY1-TUBA1B-RELA
How it was run: as §1

Measured: phenotypically active

CC(C)C[C@H](CN)CC(=O)O [pregabalin]
inactive: A549-ACTB-RAB5A 0 | A549-CANX-COX4 0 | A549-GM130-SQSTM1 0 | A549-TP53BP1-CLTA 0 | A549-TUBA1B-RELA 0 | HepG2-ACTB-RAB5A 0 | HepG2-CANX-COX4 0 | HepG2-GM130-SQSTM1 0 | HepG2-TP53BP1-CLTA 0 | HepG2-TUBA1B-RELA 0 | WPMY1-ACTB-RAB5A 0 | WPMY1-CANX-COX4 0 | WPMY1-GM130-SQSTM1 0 | WPMY1-TP53BP1-CLTA 0 | WPMY1-TUBA1B-RELA 0

CN1[C@@H]2C[C@@H](OC(=O)[C@H](CO)c3ccccc3)C[C@H]1[C@@H]1O[C@@H]12 [Scopolamine hydrobromide]
inactive: A549-ACTB-RAB5A 0 | A549-CANX-COX4 0 | A549-GM130-SQSTM1 0 | A549-TP53BP1-CLTA 0 | A549-TUBA1B-RELA 0 | HepG2-ACTB-RAB5A 0 | HepG2-CANX-COX4 0 | HepG2-GM130-SQSTM1 0 | HepG2-TP53BP1-CLTA 0 | HepG2-TUBA1B-RELA 0 | WPMY1-ACTB-RAB5A 0 | WPMY1-CANX-COX4 0 | WPMY1-GM130-SQSTM1 0 | WPMY1-TP53BP1-CLTA 0 | WPMY1-TUBA1B-RELA 0

COc1cc2c3cc1Oc1cc(ccc1O)C[C@@H]1c4c(cc(OC)c(O)c4Oc4cccc(c4)C[C@@H]3N(C)CC2)CC[N+]1(C)C [Tubocurarine chloride pentahydrate (+)]
inactive: A549-ACTB-RAB5A 0 | A549-CANX-COX4 0 | A549-GM130-SQSTM1 0 | A549-TP53BP1-CLTA 0 | A549-TUBA1B-RELA 0 | HepG2-ACTB-RAB5A 0 | HepG2-CANX-COX4 0 | HepG2-GM130-SQSTM1 0 | HepG2-TP53BP1-CLTA 0 | HepG2-TUBA1B-RELA 0 | WPMY1-ACTB-RAB5A 0 | WPMY1-CANX-COX4 0 | WPMY1-GM130-SQSTM1 0 | WPMY1-TP53BP1-CLTA 0 | WPMY1-TUBA1B-RELA 0

C=C(C)[C@H]1CN[C@H](C(=O)O)[C@H]1CC(=O)O [Kainic acid]
inactive: A549-ACTB-RAB5A 0 | A549-CANX-COX4 0 | A549-GM130-SQSTM1 0 | A549-TP53BP1-CLTA 0 | A549-TUBA1B-RELA 0 | HepG2-ACTB-RAB5A 0 | HepG2-CANX-COX4 0 | HepG2-GM130-SQSTM1 0 | HepG2-TP53BP1-CLTA 0 | HepG2-TUBA1B-RELA 0 | WPMY1-ACTB-RAB5A 0 | WPMY1-CANX-COX4 0 | WPMY1-GM130-SQSTM1 0 | WPMY1-TP53BP1-CLTA 0 | WPMY1-TUBA1B-RELA 0

C=C1[C@H]2C[C@@]3([C@@H]1O)[C@@H](C[C@@H]2O)[C@]12[C@@H]4C[C@H]3[C@H]1N(CC)C[C@]4(C)CC[C@@H]2O [Napelline]
inactive: A549-ACTB-RAB5A 0 | A549-CANX-COX4 0 | A549-GM130-SQSTM1 0 | A549-TP53BP1-CLTA 0 | A549-TUBA1B-RELA 0 | HepG2-ACTB-RAB5A 0 | HepG2-CANX-COX4 0 | HepG2-GM130-SQSTM1 0 | HepG2-TP53BP1-CLTA 0 | HepG2-TUBA1B-RELA 0 | WPMY1-ACTB-RAB5A 0 | WPMY1-CANX-COX4 0 | WPMY1-GM130-SQSTM1 0 | WPMY1-TP53BP1-CLTA 0 | WPMY1-TUBA1B-RELA 0

CC(=O)O[C@H]1C[C@@H]2CC[C@@H]3[C@H](CC[C@@]4(C)[C@H]3C[C@H]([N+]3(C)CCCCC3)[C@@H]4OC(C)=O)[C@@]2(C)C[C@@H]1[N+]1(C)CCCCC1 [pancuronium]
inactive: A549-ACTB-RAB5A 0 | A549-CANX-COX4 0 | A549-GM130-SQSTM1 0 | A549-TP53BP1-CLTA 0 | A549-TUBA1B-RELA 0 | HepG2-ACTB-RAB5A 0 | HepG2-CANX-COX4 0 | HepG2-GM130-SQSTM1 0 | HepG2-TP53BP1-CLTA 0 | HepG2-TUBA1B-RELA 0 | WPMY1-ACTB-RAB5A 0 | WPMY1-CANX-COX4 0 | WPMY1-GM130-SQSTM1 0 | WPMY1-TP53BP1-CLTA 0 | WPMY1-TUBA1B-RELA 0

COc1ccc2c3c1O[C@H]1C(=O)CC[C@H]4[C@@H](C2)N(C)CC[C@]314 [hydrocodone]
inactive: A549-ACTB-RAB5A 0 | A549-CANX-COX4 0 | A549-GM130-SQSTM1 0 | A549-TP53BP1-CLTA 0 | A549-TUBA1B-RELA 0 | HepG2-ACTB-RAB5A 0 | HepG2-CANX-COX4 0 | HepG2-GM130-SQSTM1 0 | HepG2-TP53BP1-CLTA 0 | HepG2-TUBA1B-RELA 0 | WPMY1-ACTB-RAB5A 0 | WPMY1-CANX-COX4 0 | WPMY1-GM130-SQSTM1 0 | WPMY1-TP53BP1-CLTA 0 | WPMY1-TUBA1B-RELA 0

O=c1ccc2ccc3occc3c2o1 [Angelicin]
inactive: A549-ACTB-RAB5A 0 | A549-CANX-COX4 0 | A549-GM130-SQSTM1 0 | A549-TP53BP1-CLTA 0 | A549-TUBA1B-RELA 0 | HepG2-ACTB-RAB5A 0 | HepG2-CANX-COX4 0 | HepG2-GM130-SQSTM1 0 | HepG2-TP53BP1-CLTA 0 | HepG2-TUBA1B-RELA 0 | WPMY1-ACTB-RAB5A 0 | WPMY1-CANX-COX4 0 | WPMY1-GM130-SQSTM1 0 | WPMY1-TP53BP1-CLTA 0 | WPMY1-TUBA1B-RELA 0

CC1=CC(=O)C2=C(C)C[C@H](O)[C@@H]3[C@H](OC(=O)[C@H]3C)[C@@H]12 [Austricine hydrate]
inactive: A549-ACTB-RAB5A 0 | A549-CANX-COX4 0 | A549-GM130-SQSTM1 0 | A549-TP53BP1-CLTA 0 | A549-TUBA1B-RELA 0 | HepG2-ACTB-RAB5A 0 | HepG2-CANX-COX4 0 | HepG2-GM130-SQSTM1 0 | HepG2-TP53BP1-CLTA 0 | HepG2-TUBA1B-RELA 0 | WPMY1-ACTB-RAB5A 0 | WPMY1-CANX-COX4 0 | WPMY1-GM130-SQSTM1 0 | WPMY1-TP53BP1-CLTA 0 | WPMY1-TUBA1B-RELA 0

CC[C@H]1C[N@@]2CC[C@H]1C[C@H]2[C@@H](O)c1ccnc2ccc(O)cc12 [Hydrocupreine]
inactive: A549-ACTB-RAB5A 0 | A549-CANX-COX4 0 | A549-GM130-SQSTM1 0 | A549-TP53BP1-CLTA 0 | A549-TUBA1B-RELA 0 | HepG2-ACTB-RAB5A 0 | HepG2-CANX-COX4 0 | HepG2-GM130-SQSTM1 0 | HepG2-TP53BP1-CLTA 0 | HepG2-TUBA1B-RELA 0 | WPMY1-ACTB-RAB5A 0 | WPMY1-CANX-COX4 0 | WPMY1-GM130-SQSTM1 0 | WPMY1-TP53BP1-CLTA 0 | WPMY1-TUBA1B-RELA 0
